# Test results as given in PubChem BioAssay AID1671202 (University of Kansas High Throughput Screening Laboratory, 2021).
# Values joined by “and” are separate entries in the source; they are usually repeats but may differ in a detail not shown here. Equal entries are not always repeated. About 6,900 (3.6%) of roughly 190,000 compounds were called active. Rule as the data show it: active = inhibition above about 50%; inactive = the rest. The full list was thinned out, with actives kept by preference. The source holds several records for some structures; these can differ, active in one and inactive in another.
# Biological target: Huntingtin (Homo sapiens) (UniProt P42858)
# Sequence (P42858 whole entry, looked up, stated change not applied): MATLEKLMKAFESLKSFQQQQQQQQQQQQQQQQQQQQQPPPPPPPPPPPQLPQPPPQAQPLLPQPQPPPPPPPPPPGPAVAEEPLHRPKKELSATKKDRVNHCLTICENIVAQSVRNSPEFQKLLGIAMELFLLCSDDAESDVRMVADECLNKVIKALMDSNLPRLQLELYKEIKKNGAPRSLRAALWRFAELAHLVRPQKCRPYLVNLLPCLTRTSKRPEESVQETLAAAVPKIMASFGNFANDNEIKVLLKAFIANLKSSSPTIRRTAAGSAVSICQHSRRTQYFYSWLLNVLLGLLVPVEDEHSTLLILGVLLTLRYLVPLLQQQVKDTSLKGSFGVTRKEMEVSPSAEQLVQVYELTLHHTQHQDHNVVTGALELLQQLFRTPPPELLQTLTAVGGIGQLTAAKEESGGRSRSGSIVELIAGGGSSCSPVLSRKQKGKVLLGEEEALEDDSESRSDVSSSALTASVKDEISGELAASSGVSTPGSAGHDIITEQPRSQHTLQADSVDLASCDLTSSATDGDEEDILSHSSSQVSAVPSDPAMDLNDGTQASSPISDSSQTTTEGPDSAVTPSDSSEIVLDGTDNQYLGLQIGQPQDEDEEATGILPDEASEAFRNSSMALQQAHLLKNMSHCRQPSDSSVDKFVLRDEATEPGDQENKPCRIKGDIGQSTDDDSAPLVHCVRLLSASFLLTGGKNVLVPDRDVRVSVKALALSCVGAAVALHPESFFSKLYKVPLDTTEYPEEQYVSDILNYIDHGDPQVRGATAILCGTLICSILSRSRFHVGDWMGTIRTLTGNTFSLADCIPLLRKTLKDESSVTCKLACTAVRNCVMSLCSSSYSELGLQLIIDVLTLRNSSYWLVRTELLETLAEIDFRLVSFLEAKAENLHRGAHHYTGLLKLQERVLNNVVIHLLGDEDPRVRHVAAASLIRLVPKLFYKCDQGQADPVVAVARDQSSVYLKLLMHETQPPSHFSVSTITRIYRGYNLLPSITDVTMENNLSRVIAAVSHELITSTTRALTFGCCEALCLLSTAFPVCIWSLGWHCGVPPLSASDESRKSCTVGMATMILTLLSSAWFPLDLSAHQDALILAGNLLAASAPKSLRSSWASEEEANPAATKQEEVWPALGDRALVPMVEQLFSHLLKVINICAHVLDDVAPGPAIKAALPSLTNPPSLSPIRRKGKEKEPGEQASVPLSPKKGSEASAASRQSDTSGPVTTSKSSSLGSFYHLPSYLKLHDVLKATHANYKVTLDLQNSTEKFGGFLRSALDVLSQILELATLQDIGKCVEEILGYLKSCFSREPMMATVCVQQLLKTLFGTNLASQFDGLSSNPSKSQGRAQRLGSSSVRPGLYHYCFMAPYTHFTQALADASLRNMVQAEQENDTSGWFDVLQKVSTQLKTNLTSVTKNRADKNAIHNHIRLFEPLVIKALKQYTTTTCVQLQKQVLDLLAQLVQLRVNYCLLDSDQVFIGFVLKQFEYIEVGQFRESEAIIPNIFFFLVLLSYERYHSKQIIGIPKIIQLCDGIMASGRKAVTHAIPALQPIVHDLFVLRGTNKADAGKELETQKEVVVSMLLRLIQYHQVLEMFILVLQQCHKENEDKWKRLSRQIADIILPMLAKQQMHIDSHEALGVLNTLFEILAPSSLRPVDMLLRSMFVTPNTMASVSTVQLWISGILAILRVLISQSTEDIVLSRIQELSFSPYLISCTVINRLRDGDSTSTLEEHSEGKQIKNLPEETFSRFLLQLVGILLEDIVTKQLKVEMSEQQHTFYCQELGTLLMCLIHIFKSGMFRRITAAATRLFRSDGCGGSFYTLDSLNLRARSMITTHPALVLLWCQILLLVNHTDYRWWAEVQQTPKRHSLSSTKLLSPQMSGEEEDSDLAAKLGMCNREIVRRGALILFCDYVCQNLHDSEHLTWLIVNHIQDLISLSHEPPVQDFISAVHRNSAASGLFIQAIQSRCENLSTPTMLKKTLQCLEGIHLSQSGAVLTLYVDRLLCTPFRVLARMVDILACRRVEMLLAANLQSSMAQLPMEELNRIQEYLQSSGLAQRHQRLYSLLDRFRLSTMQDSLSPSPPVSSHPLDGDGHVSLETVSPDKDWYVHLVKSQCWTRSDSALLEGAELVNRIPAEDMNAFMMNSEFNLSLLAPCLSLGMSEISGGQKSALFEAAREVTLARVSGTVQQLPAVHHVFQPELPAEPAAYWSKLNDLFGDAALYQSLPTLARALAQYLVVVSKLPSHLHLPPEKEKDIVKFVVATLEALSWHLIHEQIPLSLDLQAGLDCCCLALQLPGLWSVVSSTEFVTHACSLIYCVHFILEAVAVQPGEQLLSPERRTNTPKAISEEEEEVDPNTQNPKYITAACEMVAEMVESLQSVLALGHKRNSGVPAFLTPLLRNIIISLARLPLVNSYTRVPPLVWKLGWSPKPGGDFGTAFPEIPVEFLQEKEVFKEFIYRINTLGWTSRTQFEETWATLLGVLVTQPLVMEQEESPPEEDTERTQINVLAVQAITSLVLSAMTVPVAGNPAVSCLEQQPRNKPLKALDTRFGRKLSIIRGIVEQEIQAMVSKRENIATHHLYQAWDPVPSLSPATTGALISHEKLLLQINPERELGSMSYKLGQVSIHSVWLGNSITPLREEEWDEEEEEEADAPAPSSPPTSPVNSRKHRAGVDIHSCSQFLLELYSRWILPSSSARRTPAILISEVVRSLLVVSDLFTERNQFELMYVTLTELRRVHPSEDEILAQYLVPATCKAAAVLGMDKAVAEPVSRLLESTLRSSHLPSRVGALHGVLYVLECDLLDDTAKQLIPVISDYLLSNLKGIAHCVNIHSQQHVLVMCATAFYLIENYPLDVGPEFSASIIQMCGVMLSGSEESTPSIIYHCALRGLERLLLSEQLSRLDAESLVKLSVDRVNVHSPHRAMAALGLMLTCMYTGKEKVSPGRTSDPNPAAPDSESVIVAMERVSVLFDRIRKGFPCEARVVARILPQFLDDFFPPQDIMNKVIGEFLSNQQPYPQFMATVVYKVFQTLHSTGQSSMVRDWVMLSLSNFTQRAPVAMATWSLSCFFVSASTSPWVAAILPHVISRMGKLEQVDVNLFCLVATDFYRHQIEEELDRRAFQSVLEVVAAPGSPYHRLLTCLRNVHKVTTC
# Assay: mutant huntingtin-calmodulin interaction inhibitors – biochemical, AlphaScreen, primary screen (AID 1671202);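 also: 0% = both proteins with DMSO and 100% = one protein alone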
# Conditions: AlphaScreen His-mHTT/GST-CaM binding, luminescence; at 15 µM, stronger effect = higher value
row,SMILES,inhibition
1,COCCN1CCC(N2CCCN(C(=O)c3ccc(C)c(F)c3)CC2)C1=O (stereo unspecified),7.8% (inactive)
2,O=C(c1ccncc1)N1N=C(c2ccc(Cl)cc2)CC1(O)C(F)(F)F (stereo unspecified),58% (active)
3,Cc1ccc(NC2CC(=O)N(c3cccc(Cl)c3)C2=O)cc1 (stereo unspecified),-2% (inactive)
4,COc1ccccc1N1CCN(C(=O)c2cc(-c3ccc(Cl)c(Cl)c3)on2)CC1,-3% (inactive)
5,COc1ccc(C(=O)Nc2nc3ccccc3s2)cc1Br,-8% (inactive)
6,O=C1c2ccccc2C(=O)c2c1ccc(Cl)c2NC(=O)C(F)(F)F,18% (inactive)
7,Cc1ccc(NC(=O)CN2C(=O)C(c3ccc(Cl)cc3)=NC2(C)C)cc1,-11.7% (inactive)
8,Cc1cc(OCC(=O)Nc2ccc(Cl)cn2)ccc1Cl,-7% (inactive)
9,Clc1ccccc1CN1CCc2nc(Nc3ccc4c(c3)OCO4)ncc2C1,87.4% (active)
10,O=C(Nc1ccc(Cl)c(C(=O)O)c1)c1ncn[nH]1,18.5% (inactive) and 57% (active)
11,CCCC(=O)N1CCC2(C1)C(=O)Nc1ccccc12 (stereo unspecified),0.5% (inactive)
12,CN1CCN(Cc2c(O)ccc3c2OC(=Cc2cc4cc(Br)ccc4o2)C3=O)CC1,61.5% (active)
13,O=[N+]([O-])c1ccc(N2CCN(S(=O)(=O)c3ccc(Br)s3)CC2)cc1,7% (inactive)
14,CCOC(=O)N1CCC2(CC1)N=C(c1cc(Cl)ccc1O)CC(c1ccc(C)cc1)N2 (stereo unspecified),6.77% (inactive)
15,CC(C)C1(CCN(Cc2ccc3c(c2)OCO3)C(=O)c2ccco2)CCOC(C)(C)C1 (stereo unspecified),-2.26% (inactive)
16,CC(=O)N(C)CC(=O)N1N=C(c2cccs2)CC1c1ccccc1Cl (stereo unspecified),1.2% (inactive)
17,N#CC1=C(N)Oc2c(sc3ccccc23)C1c1ccco1 (stereo unspecified),53% (active)
18,O=C(Nc1ccc([N+](=O)[O-])cc1)C12CC3CC(C1)CC(c1ccccc1)(C3)C2,14.9% (inactive)
19,Cc1ccccc1-n1nc2c(c1NC(=O)/C=C/c1ccco1)CSC2,98% (active)
20,CNCC(=O)N1N=C(c2cccn2C)CC1c1ccccc1 (stereo unspecified),8.9% (inactive)
21,CCOc1ccc2nc(NC(=O)c3ccc(OC)cc3)sc2c1,-5% (inactive)

row,SMILES,inhibition
1,Cc1ccc(CNC(=O)C2CC(=O)N(C3CCCCC3)C2)cc1 (stereo unspecified),2.18% (inactive)
2,CCOc1ccc(CC(=O)N2CCCC3(C2)Nc2cccnc2NC3=NC2CCCC2)cc1 (stereo unspecified),11.4% (inactive)
3,COc1cccc(-c2nc(C3CCN(S(=O)(=O)c4ccccc4F)CC3)no2)c1,-3.26% (inactive)
4,COc1ccccc1C(=O)N1CCCC2(C1)Nc1cccnc1NC2=NCc1ccccc1 (stereo unspecified),1.03% (inactive)
5,CN(C)c1ccc(CN2CCc3nc(N4CCOCC4)ncc3C2)cc1,96.6% (active)
6,CC1(C)CC(=O)C2=C(C1)c1c(ccc3ncccc13)NC2c1ccc([N+](=O)[O-])cc1 (stereo unspecified),54% (active)
7,CCOc1ccccc1C(=O)NCc1nnc2n1CCCC2,0.6% (inactive)
8,CCOc1cccc2cc(C(=O)Nc3ccc(Cl)cc3Cl)c(=O)oc12,1% (inactive)
9,CN(C)C(CNC(=O)Nc1ccc(Cl)cc1)c1ccco1 (stereo unspecified),-16% (inactive)
10,CC(C)(C)C(=O)NC(n1cccnc1=O)C(Cl)(Cl)Cl (stereo unspecified),2% (inactive)
11,Fc1ccc(CSc2nnnn2-c2ccc3c(c2)OCO3)cc1,-29% (inactive)
12,COc1ccc(CC(=O)Nc2ccccc2F)cc1,0.5% (inactive)
13,Cc1nn(-c2ccccc2)c(Cl)c1C(=O)N1CCOCC1,1% (inactive)
14,CCOc1ccccc1N1CCN(CC2CC3C=CC2C3)CC1 (stereo unspecified),3.9% (inactive)
15,Cc1ccc(N2CC(C(=O)N(C)C(C)C)CC2=O)cc1 (stereo unspecified),-4.2% (inactive)
16,COc1ccc(C(=O)N2CCCC(c3ccnc(Nc4ccccc4)n3)C2)cc1 (stereo unspecified),69.4% (active)
17,CC(C)(C)C(=O)NCCNc1ccc([N+](=O)[O-])cc1,2.2% (inactive)
18,COc1cccc2sc(N(C)CC(=O)Nc3nc(C)cs3)nc12,-3% (inactive)
19,CCOc1cccc2c1OC1(CCCCC1)N1N=C(c3cccnc3)CC21 (stereo unspecified),27% (inactive)
20,N#CC1=C(N)N2CCN3C(N)=C(C#N)C1(c1ccccc1)C23c1ccccc1 (stereo unspecified),21% (inactive)
21,COc1cccc2cc(-c3nc(-c4ccc5c(c4)OCO5)cs3)c(=O)oc12,-9% (inactive)

row,SMILES,inhibition
1,O=C1[C@H]2OC[C@H](O2)[C@@H]2[C@H]1[C@H]1C=Cc3ccccc3N1[C@@H]2C(=O)c1ccc(F)cc1,91.4% (active)
2,Nc1cc(C2CCN(C(=O)Nc3cc(Cl)cc(Cl)c3)CC2)no1,1.32% (inactive)
3,COc1cccc(C(=O)NCC2Cc3cc(OC)ccc3O2)c1 (stereo unspecified),-0.8% (inactive)
4,CCN(CC)CCC(c1cc(OC)c(OC)c(OC)c1)c1c(OC)cc(OC)c2c(-c3ccccc3)cc(=O)oc12 (stereo unspecified),-4.8% (inactive)
5,COc1ccc(C(=O)N2CCC(c3cc(N)on3)CC2)cc1F,3.7% (inactive)
6,Cc1ccc(C(=O)N2CCc3sc(C(=O)NCCC(C)C)cc3C2)cc1,-0.52% (inactive)
7,CC1CCN(c2ccc([N+](=O)[O-])c(SCCO)c2)CC1,24% (inactive)
8,O=c1cc(-c2ccccc2)sc2ccc(Cl)cc12,7% (inactive)
9,CCN(CC)CCNC(=O)C1CCN(c2nnc3ccccn23)CC1,5.6% (inactive)
10,Cc1ccc(C(=O)N2CCC(CCNS(=O)(=O)c3ccccc3F)CC2)cc1,39.1% (inactive)
11,COc1ccc([N+](=O)[O-])cc1NC(=O)c1ccc(C)c(Br)c1,8.5% (inactive)
12,Cc1ccc(C)c(C(O)=C2C(=O)C(=O)N(CCCN3CCOCC3)C2c2ccncc2)c1 (stereo unspecified),-2.8% (inactive)
13,O=C(NCc1ccc2[nH]c3c(c2c1)CCCC3)C1CC1,7.3% (inactive)
14,CCCCCCN1C[C@H](O)[C@@H](n2cc(C3CC3)nn2)C[C@@H]1c1ccc(Cl)cc1,72.7% (active)
15,Cc1ccc(C(=O)N2CCC(n3cnnc3-c3ccccc3)C2)cn1 (stereo unspecified),-1.7% (inactive)
16,Cc1cccc(-n2nc3c(c2NC(=O)c2c(F)cccc2F)CSC3)c1C,5% (inactive)
17,O=C(Nc1c2c(nn1-c1ccc(Cl)cc1)CSC2)c1ccc(F)cc1,21% (inactive)
18,CCn1nnc2c(N3CCN(C(=O)Nc4ccccc4C(F)(F)F)CC3)ncnc21,-3.4% (inactive)
19,COc1ccccc1CC(=O)N1CCCn2nc(-c3ccc(C)cc3)cc2C1,37.9% (inactive)
